Compound activity as filed in PubChem.
Rows were chosen to be rich in hits. Some 3% of all compounds tested hit in one or more screens of this group.
PAX8 reporter = PAX8 transcriptional activity inhibition | RMG-I TPO-luciferase reporter, SteadyGlo, 24 h | inhibition, % at 12.6 µM | hit rate 1.2% among 360,000;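 active = mean replicate inhibition at least 60% with every replicate also reaching 60%; inconclusive = only one of the two criteria is met; inactive = mean below 60% and not all replicates reaching 60%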;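 also: luciferase light reporting Pax8 driven TPO promoter activity; plate controls were median of neutral control wells for no effect and mitoxantrone controls for full effect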
EWS-Fli block = inhibitors of EWS/Fli oncoprotein transcriptional activity; inhibition, % at 12.6 µM; A673 NR0B1-luciferase reporter, viability-normalised; hit rate 0.67% among 350,000;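 active = mean inhibition of at least 50% after viability correction, with every replicate also passing that limit; inconclusive = mean reaches 50% but only one of two replicates passes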;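 also: firefly luciferase signal divided by Alamar Blue viability fluorescence both relative to DMSO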
Shn3 3UTR inh = inhibitors of Schnurri-3 3'UTR reporter in osteoblasts. inhibition, % at 12.5 µM. Clone20 osteoblast Shn3 3'UTR firefly luciferase, 24 h. hit rate 0.52% among 360,000;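 active = mean inhibition of at least 75% with every replicate also reaching 75%; inconclusive = mean inhibition at least 75% but some replicate below; inactive = mean inhibition below 75%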;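 also: 0% = median of neutral control wells and 100% = pilot-screen positive control compound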
MITF TRPM1 inh = MITF TRPM1 promoter inhibition in SK-MEL-5 cells | AID 488899 | inhibition, % at 12.5 µM | SK-MEL-5 TRPM1 promoter luciferase, 24 h | hit rate 0.83% among 330,000;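 active = mean inhibition across replicates of 60% or more, whatever share of single replicates reaches that level; inconclusive = some that reach 60%, reason not given; inactive = mean inhibition across replicates below 60%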
Peg3 promoter = Peg3 promoter activity inhibition; HeLa PEG-Prom luciferase reporter, luminescence, overnight; inhibition, % at 20 µM; hit rate 1.7% among 360,000;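 active = inhibition of at least 50% at 20 µM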
ABHD5-PLIN5 inh = blocks binding of human ABHD5 to perilipin-5 | Q00G26+Q8WTS1 | Split G. princeps luciferase complementation, luminescence, 4 h | inhibition, % at 4 µM | hit rate 0.78% among 360,000 | AID 602281;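 active = inhibition above the mean inhibition across every tested compound plus 3 SD, cut at about 22% in these data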;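 also: 0% = DMSO only wells and the 100% control is not disclosed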
ABHD5-PLIN5 conf = confirmation of human ABHD5-PLIN5 interaction inhibitors; shares compounds with ABHD5-PLIN5 inh; biochemical ABHD5-PLIN5 interaction, luminescence; inhibition, % at 4 µM; hit rate 67% among 2,200; AID 651612; in the data active = inhibition above about 23%;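 also: 0% = DMSO vehicle wells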
HNF4 split-luc = counter-screen for ABHD5-PLIN5 inhibitors: HNF4 split-luciferase | inhibition, % at 4 µM | hit rate 77% among 2,200 | shares compounds with ABHD5-PLIN5 inh | AID 651674 | HNF4 dimerization, luminescence, biochemical;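 active = mean inhibition across replicate wells exceeding the computed hit threshold, cut at about 13% in these data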;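 also: light from luciferase halves that rejoin when HNF4 fusion proteins dimerize; 0% = DMSO only wells and the 100% control is not given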
Target sequence (P41235 whole entry, looked up, the tested form may be a part): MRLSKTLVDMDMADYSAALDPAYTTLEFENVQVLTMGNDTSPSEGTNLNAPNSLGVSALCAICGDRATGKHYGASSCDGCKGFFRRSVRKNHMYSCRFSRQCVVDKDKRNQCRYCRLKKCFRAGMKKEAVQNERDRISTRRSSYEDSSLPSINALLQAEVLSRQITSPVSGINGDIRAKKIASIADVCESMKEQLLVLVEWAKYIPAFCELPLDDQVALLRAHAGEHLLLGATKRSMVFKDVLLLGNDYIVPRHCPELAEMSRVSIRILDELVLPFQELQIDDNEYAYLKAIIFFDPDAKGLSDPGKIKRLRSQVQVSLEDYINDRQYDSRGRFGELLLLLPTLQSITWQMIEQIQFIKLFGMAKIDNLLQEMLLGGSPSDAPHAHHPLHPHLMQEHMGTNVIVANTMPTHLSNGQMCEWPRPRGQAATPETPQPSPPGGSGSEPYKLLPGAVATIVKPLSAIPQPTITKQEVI
DNA binding = small molecule DNA binding by fluorescence polarization | shares compounds with EWS-Fli block | salmon sperm DNA acridine orange fluorescence polarization | AC35, µM (series often up to 68 µM), for inactives: top-dose activity change, negative = DNA binding | hit rate 2% among 640 | AID 720586;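 active = fitted curve reaches a 35% signal fall AC35 below twice the sample's top valid tested dose, actives reach about 48 µM in these data; inactive = the rest, including activity in the rising direction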;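 also: lower polarization ratio signals compound binding to DNA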
* hit, by the source's call.

What do the screens show for `CCCCCCCCCCCCCCCCn1cc[n+](C)c1`?
PAX8 reporter: 99*; EWS-Fli block: 73*; Shn3 3UTR inh: 81; MITF TRPM1 inh: 70*; Peg3 promoter: 108*; ABHD5-PLIN5 inh: 32*; ABHD5-PLIN5 conf: 7; HNF4 split-luc: 11; DNA binding: -17%

How did COc1ccc(NC(=O)N(C)C[C@H]2OCCCC[C@@H](C)Oc3ccc(NS(=O)(=O)c4c(C)noc4C)cc3C(=O)N([C@@H](C)CO)C[C@H]2C)cc1 do in these assays?
PAX8 reporter: 9; EWS-Fli block: 7

Results for COc1ccc(/C=C(/C(=O)c2cccs2)N2C=CC=CC2=C(C#N)C#N)cc1 ?
PAX8 reporter: -8; EWS-Fli block: 79*; Shn3 3UTR inh: 67; MITF TRPM1 inh: 46; Peg3 promoter: 94*; ABHD5-PLIN5 inh: 33*; ABHD5-PLIN5 conf: 59*; HNF4 split-luc: 81*; DNA binding: 2%

How did COc1ccc(S(=O)(=O)Nc2ccc3c(c2)C(=O)N([C@H](C)CO)C[C@@H](C)[C@@H](CN(C)CC2CCCCC2)OCCCC[C@H](C)O3)cc1 do in these assays?
PAX8 reporter: 17; EWS-Fli block: 56*; DNA binding: -12%

What do the screens show for `CN(C)Cc1c(O)ccc2c1O/C(=C\C=C\c1ccccc1)C2=O`?
PAX8 reporter: 77*; EWS-Fli block: 75*; Shn3 3UTR inh: 45; MITF TRPM1 inh: 93*; Peg3 promoter: 21; ABHD5-PLIN5 inh: 29*; ABHD5-PLIN5 conf: 20; HNF4 split-luc: 24*; DNA binding: -39%

How did C[C@H]1CN([C@@H](C)CO)C(=O)c2cccc(NS(=O)(=O)c3ccc(F)cc3)c2O[C@@H]1CN(C)S(=O)(=O)c1ccc(F)cc1 do in these assays?
PAX8 reporter: 0; EWS-Fli block: -8

What do the screens show for `COC(=O)C[C@H]1C=C[C@@H](NS(=O)(=O)c2ccc(OC)cc2)[C@@H](CO)O1`?
PAX8 reporter: -3; EWS-Fli block: -2

Results for BrC(=C\c1ccccc1)/C=N/n1cnnc1 ?
PAX8 reporter: 95*; EWS-Fli block: 68*; Shn3 3UTR inh: 52; MITF TRPM1 inh: 83*; Peg3 promoter: 111*; ABHD5-PLIN5 inh: 38*; ABHD5-PLIN5 conf: 42*; HNF4 split-luc: 45*; DNA binding: -8%

Results for O=C(NCc1nc(-c2ccc(C(F)(F)F)cc2)no1)Nc1ccc(F)cc1F ?
PAX8 reporter: 8; EWS-Fli block: -8; MITF TRPM1 inh: 4; Peg3 promoter: 10; ABHD5-PLIN5 inh: 6

How did CCN1C/C(=C/c2ccc(OC)c(O)c2)C(=O)/C(=C/c2ccc(OC)c(O)c2)C1 do in these assays?
PAX8 reporter: 18; EWS-Fli block: 53*; Shn3 3UTR inh: -20; MITF TRPM1 inh: 21; Peg3 promoter: -7; ABHD5-PLIN5 inh: 42*; ABHD5-PLIN5 conf: 51*; HNF4 split-luc: 30*; DNA binding: 1%

What do the screens show for `O=C(C[C@@H]1CC[C@@H]2[C@H](COC[C@H](O)CN2C(=O)c2ccncc2)O1)NC1CCC1`?
PAX8 reporter: -23; EWS-Fli block: 2

How did Cc1csc(NC(=O)CCc2c(C)nc3cc(-c4ccc(Cl)cc4)nn3c2C)n1 do in these assays?
PAX8 reporter: 11; EWS-Fli block: 56*; Shn3 3UTR inh: 59; MITF TRPM1 inh: 54; Peg3 promoter: -4; ABHD5-PLIN5 inh: 0; DNA binding: -8%

Results for CCCNC(=O)Nc1ccc2c(c1)C(=O)N(C)[C@H]1CC[C@H](CC(=O)Nc3cccc(C)c3)O[C@@H]1CO2 ?
PAX8 reporter: 2; EWS-Fli block: 0

How did Nc1ccc(-c2nc3cc(N)ccc3o2)cc1 do in these assays?
PAX8 reporter: -130; EWS-Fli block: -28; Shn3 3UTR inh: -33; MITF TRPM1 inh: -26; Peg3 promoter: -201; ABHD5-PLIN5 inh: 7

What do the screens show for `Nc1ccn([C@@H]2O[C@H](CO)[C@@H](O)C2O)c(=O)n1` (stereo not given in full)?
PAX8 reporter: 25; EWS-Fli block: 51*; Shn3 3UTR inh: 83; MITF TRPM1 inh: 18; Peg3 promoter: 23; ABHD5-PLIN5 inh: 2; DNA binding: -7%
